Sampled rows, rich in hits. Any-hit rate of the full collection: about 17%.
HepG2 tox – qHTS for Inhibitors of TGF-b: Cytotox Counterscreen; AID 588856, 2011; actives 0.76% (n = 410,000); HepG2 CAGA-GFP viability, ATP luminescence, 18 h; Potency, µM (top dose mostly 46.1 µM), without a hit: at the top dose activity change, negative = cytotoxicity, most hits filed as cytotoxic
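CellTiter-Glo luminescence gave cytotoxicity after 18 hours at 37 degrees C. The cells were HepG2 CAGA-GFP in 1% FBS DMEM, stimulated with 500 pg/mL TGF-beta after compound addition. %Activity was normalised to no-cell wells (complete cell-killing) and DMSO (no toxicity), and curves were fitted and classified.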
ATXN2 expr inh – Primary qHTS for Inhibitors of ATXN expression | HEK-293 ATXN2-luciferase reporter, luminescence, 24 h | actives 0.72% (n = 360,000) | Potency, µM (highest dose often 57 µM), inactives show top-dose activity change, negative = inhibition, actives largely listed as inhibitors; also: % is scaled to controls: 0 for no effect and ±100 for the full control effect; nearly all actives have a fitted effect of over 55% in size
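qHTS (up to 57 uM final) was run with 24 h compound exposure of reporter cells at 37 °C. Each well was multiplexed: SteadyGlo luminescence measured ATXN2-luciferase expression after a fluorogenic Gly-Phe-AFC viability readout (25 uM final).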
DT40 TDP1 CPT – qHTS for Inhibitors of human tyrosyl-DNA phosphodiesterase 1 (TDP1): qHTS in cells in presence of CPT; AID 686979, 2013; chicken DT40 Tdp1-/-;hTDP1 cells + 20 nM CPT, ATP luminescence, 48 h; Potency, µM (titrated, usually from 46.2 µM), inactives show at the highest dose activity change, negative = growth inhibition, most hits filed as inhibitors; actives 12% (n = 420,000); also: % is scaled to controls: 0 for no effect and ±100 for the full control effect; nearly all actives have a fitted effect of over 55% in size
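Chicken DT40 Tdp1-/- cells complemented with human TDP1, 400 cells/well, exposed to compounds plus 20 nM camptothecin for at least 48 h at 37 C; viability read as ATP content by CellTiter-Glo luminescence.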
DT40 TDP1 no CPT – qHTS for Inhibitors of human tyrosyl-DNA phosphodiesterase 1 (TDP1): qHTS in cells in absence of CPT | DT40 Tdp1-/- hTDP1 cells, no CPT, ATP luminescence, 48 h | actives 15% (n = 420,000) | Potency, µM (series often up to 46.2 µM), for inactives: top-dose activity change, negative = growth inhibition, actives largely listed as inhibitors; also: % is scaled to controls: 0 for no effect and ±100 for the full control effect; nearly all actives have a fitted effect of over 55% in size
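A cellular qHTS used chicken DT40 cells lacking endogenous Tdp1 but carrying stably transfected human TDP1. Compounds were applied without camptothecin, and cell growth kinetics were judged by ATP-dependent luminescence after ≥48 hr.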
S2 tox – Viability Counterscreen for Primary qHTS for Inhibitors of ATXN expression; S2 cells (HEK-293 line with an ATXN2-luciferase reporter) viability, CellTiter-Fluor protease fluorescence, 24 h; AID 651635, 2014; Potency, µM (top dose mostly 56.7 µM), usual class: cytotoxic; actives 0.49% (n = 400,000); also: nearly all actives have a fitted effect of over 40% in size
TGFb SMAD3 inh – qHTS for Inhibitors of TGF-b; HepG2 CAGA-GFP TGF-b/SMAD3 reporter, GFP fluorescence, 18 h; TGF-beta stimulated, 500 pg/mL final; actives 1.2% (n = 410,000); AID 588855, 2011; Potency, µM (doses to about 46.1 µM), without a hit: at the top dose activity, negative = inhibition, hits mostly inhibitors; also: % is scaled to controls: 0 for no effect and ±100 for the full control effect; nearly all actives have a fitted effect of over 65% in size
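TGF-beta reporter screen: HEPG2 CAGA-GFP, 1% FBS, 500 pg/mL TGF-beta final, 18 h; per-cell GFP summed per well; curves fitted and categorized by class.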
* marks the source's active call; other numbers are inactive results; i = inactive; ? = inconclusive; · = not tested or not shown. Calls follow the shape of the dose curve; as a rule, active = well fitted curve in the direction sought with a large enough effect; inconclusive = small, poorly fitted or top-dose-only effect, or another doubt; inactive = no such curve, though single readings can be large; an effect the other way counts as inactive or inconclusive. Potency is read from the fitted curve at half-maximal effect.

SMILES | HepG2 tox | ATXN2 expr inh | DT40 TDP1 CPT | DT40 TDP1 no CPT | S2 tox | TGFb SMAD3 inh
CC(=O)Nc1ccc(Sc2ncccc2C(=O)Nc2cc(Cl)cc(Cl)c2)cn1 | -33% | -4% | ? | ? | i | ?
Cn1c(=O)c([N+](=O)[O-])c(NCCc2ccccc2)c2ccccc21 | -15% | -11% | ? | 16µM* | i | -1%
COc1ccc(CNc2ncnc3cc(Cl)ccc23)cc1OC | -26% | -35% | ? | 13µM* | i | ?
CCN(CC(=O)Nc1ccc(NC(C)=O)cc1)C(=O)c1cc2c(s1)CCCC2 | -2% | 4% | 9% | 12% | i | -7%
O=C(NC1CC1)c1cc(=S)[nH]c2ccccc12 | 4% | -4% | -16% | -7% | ? | -7%
CCCCN=C1CC(C)(C)CC(=O)/C1=C(/O)CCC | 4% | -23% | ? | ? | i | 0%
CN(c1ccccc1)S(=O)(=O)c1cccc(C(=O)NNC(=O)c2ccccc2)c1 | 20% | -5% | 16µM* | 16µM* | i | 0%
CC1C(=O)N(Cc2cn(Cc3ccco3)nn2)CCS(=O)(=O)N1Cc1ccc(-c2ccccc2)cc1 (stereo not drawn) | -27% | ? | ? | 18µM* | i | ?
COc1ccc(-c2nc3sc(CCNC(=O)c4ccc(Br)o4)c(C)n3n2)cc1 | -43% | -38% | 16µM* | 16µM* | ? | ?
CCOC(=O)C1(C)CCCN1C(=O)c1ccc2ccccc2c1 (stereo not drawn) | -2% | 2% | ? | 18µM* | i | -9%
CCCCCc1ccc2cc(C#N)ccc2n1 | 4% | 32% | -23% | -2% | i | ?
COc1ccc(CNC(=O)C(CCSC)NS(=O)(=O)c2ccc3c(c2)oc(=O)n3C)cc1 (stereo not drawn) | 3% | · | -16% | -12% | · | -3%
O=S(=O)(c1ccccc1)c1nc(-c2ccccc2)oc1N1CCCCC1 | -15% | -4% | ? | 16µM* | i | -22%
Cc1cc2c(cc1C)-n1nnnc1C(N(Cc1ccccc1)Cc1ccccc1)C(=O)N2 (stereo not drawn) | · | · | ? | 21µM* | · | ·
O=C(NCc1ccc(Cl)cc1)c1ccc(S(=O)(=O)N2CCCCC2)cc1 | -13% | · | -5% | ? | i | 0%
COc1ccc(-c2csc(NC(=O)C3COc4ccccc4O3)n2)cc1OC (stereo not drawn) | -29% | -18% | 16µM* | 13µM* | ? | -13%
Cc1ccc(C)c(-c2[nH]ncc2CN2CCCC(CO)(Cc3ccccc3C)C2)c1 (stereo not drawn) | -47% | -33% | 7.3µM* | 13µM* | i | ?
CCCCOc1ccc(C(=O)N/N=C/c2ccc(OCCN3CCCCC3)c(OC)c2)cc1 | -36% | ? | 21µM* | ? | ? | 29%
CNC(=O)c1ccc(Nc2nc(-c3ccccc3)nc3ccccc23)cc1 | -46% | 3% | 16µM* | 13µM* | i | 9%
COc1ccc(Oc2ncc3nc(C)c(=O)n(C)c3n2)cc1 | · | · | 1% | -22% | · | ·
CCCCC1CCC(C(=O)N2CC(=O)Nc3ccc(Br)cc3C2c2ccc(F)cc2)CC1 (stereo not drawn) | -47% | 0% | 23µM* | 13µM* | i | ?
COc1ccc(-n2nc(C(=O)NCC(=O)N3CCN(Cc4ccccc4)CC3)c3ccccc3c2=O)cc1 | -51% | -6% | 23µM* | ? | ? | -1%
O=Cc1ccc(-c2cccs2)s1 | -10% | ? | -7% | -9% | i | 5.6µM*
C[C@H](CO)N1C[C@H](C)[C@@H](CN(C)C(=O)Nc2ccccc2)Oc2ccc(NC(=O)C3CCCCC3)cc2C1=O | 1% | 5% | 5% | -6% | i | ?
O=C(COC(=O)c1ccccc1C(=O)c1ccc(Cl)cc1)NC(c1ccccc1)c1ccccc1 | 1% | · | 12µM* | 15µM* | i | -10%
SMILES | HepG2 tox | ATXN2 expr inh | DT40 TDP1 CPT | DT40 TDP1 no CPT | S2 tox | TGFb SMAD3 inh
Oc1cc2c(cc1O)[C@H](c1ccccc1)CNCC2 | · | · | 27µM* | 27µM* | · | ·
O=C(N/N=C/c1sc(N2CCOCC2)nc1-c1ccccc1)c1cccc(S(=O)(=O)N2CCOCC2)c1 | -3% | · | 4.6µM* | 4.6µM* | i | -5%
COc1ccc(OC)c(C(=O)NC(CC(N)=O)c2ccc(N3CCC(Cc4ccccc4)CC3)c([N+](=O)[O-])c2)c1 (stereo not drawn) | 3% | 5% | -26% | -17% | i | 1%
CCn1cc(C(=O)NCc2ccc(Cl)cc2)c(=O)c2cc(S(=O)(=O)N(C)C)ccc21 | -40% | 0% | ? | 21µM* | i | -12%
Cc1ccc([C@H]2N[C@]3(CCCN(Cc4ccc(F)cc4)C3=O)[C@H]3C(=O)N(C)C(=O)[C@@H]23)cc1 | -51% | 1% | ? | 13µM* | i | ?
Cc1ccc(CN2C(=O)C(CC(C)C)Nc3ncnc(N4CCOCC4)c32)cc1 (stereo not drawn) | -25% | 4% | -9% | -27% | i | ?
Cc1cccc(-n2ncc3c2CCCC3NC(=O)CCN2CCCCO2)c1C (stereo not drawn) | 10% | 1% | ? | ? | ? | -12%
COc1ccc(-c2nc(CS(=O)(=O)CC(=O)NCCc3cc(OC)ccc3OC)c(C)o2)cc1 | -16% | -12% | ? | 23µM* | i | -1%
Oc1c(C(c2cccc(Br)c2)N2CCCC2)sc2nc(-c3ccco3)nn12 (stereo not drawn) | -18% | -4% | -18% | -20% | i | -19%
COC(=O)[C@@]12C[C@@H](CC(=O)NCCC(C)C)C(=O)N(Cc3ccc4c(c3)OCO4)C1=CCC(C)(C)C2 | · | · | ? | 18µM* | · | ·
Cc1ccc(OCC(=O)OCc2cc(=O)n3ccsc3n2)cc1C | 0% | 8% | -11% | ? | i | -18%
c1ccc(CN2CCN(c3ncccn3)CC2)cc1 | 4% | -2% | 6% | 3% | i | 0%
